According to ChEMBL document CHEMBL3988442, “University of Dundee, Small-Polar-MMV Screening Library” (2021):
The whole screen tested about 48,000 compounds, of which about 13,000 (27%) showed an effect of 50% or more. The list shows a part of the results.

Each molecule was assayed on Wolbachia pipientis (assay: Anti-Wolbachia Cell-Based Screen). Details: 5 µM.
Type: functional
Design: scale not given: in the data most compounds retested in dose-response had high values

| Structure (SMILES) | Percent Effect |
| --- | --- |
| COc1cc(C2CC(=O)Oc3cc(C)[nH]c(=O)c32)ccc1OC(F)F (centres undefined) | 2.33% |
| CC(C)(C)C(=O)NC(c1nccs1)C1CCN(CC2CCCCC2)CC1.Cl (centres undefined) | 130.3% |
| COCC(C)NC(=O)c1nnn(-c2ccc(OC)cc2)n1 (centres undefined) | 5.009% |
| Cc1ccc(-c2nnc(C(C)NCCn3cc(C)cn3)o2)cc1 (centres undefined) | 8.064% |
| CCN(C1CCN(c2cccc(F)c2C(C)=O)CC1)S(C)(=O)=O | -1.557% |
| CC(C)n1c(C(=O)N2CCCC2)nc2c1CCN(c1ncccn1)C2 | -6.562% |
| COC(C)c1nc(CN2CCNCC2)cs1 (centres undefined) | 8.778% |
| COCCN(Cc1ccc(F)cc1C#N)CC(F)(F)F | -22.68% |
| Cc1nn(C)c(Cl)c1C1CCCN1c1ncnc2c1CCC2 (centres undefined) | 16.41% |
| COCC(=O)NC[C@]1(O)CN(Cc2ccc3c(c2)OCCO3)C[C@H]1O | 114.3% |
| CC(C)N1CC2(CCC1=O)CCN(C(=O)c1cc(F)ccc1Cl)CC2 | -13.76% |
| CC(C)c1cc(C(=O)N2CCOC3(CCNCC3)C2)no1.O=C(O)C(F)(F)F | -1.615% |
| CCc1noc(C(C)N2CCN(CC(=O)N3CCOCC3)CC2)n1 (centres undefined) | 97.96% |
| O=C(c1ccc(-n2ccnc2)nn1)N1CCCC1CCc1ccccc1 (centres undefined) | 7.406% |
| O=C(CSc1ccccc1)N1CCC(N2CCCCC2=O)CC1 | -3.003% |
| Cc1nc(C)c(C(=O)Nc2cc(N3CCC(C)CC3)ncn2)s1 | 1.923% |
| Cc1cnn(C2CCCN(C(=O)c3c(C)oc4nc[nH]c(=O)c34)C2)c1 (centres undefined) | -0.5439% |
| CCc1cnc(C)nc1NC(CC)c1ncnn1CC (centres undefined) | 9.184% |
| CN1C(=O)C2(CCN(S(=O)(=O)C3CC3)CC2)c2ccccc21 | -8.422% |
| CN(CCSc1ccccc1)C(=O)C(c1cccnc1)N1CCOCC1 (centres undefined) | 0.338% |
| NC(=O)CCn1cc(CNCCCc2csc(N)n2)c2ccccc21 | 2.752% |
| Cc1nc(C2CCCN(C(=O)c3ccnc(N(C)C)c3)C2)no1 (centres undefined) | 127.7% |
| Cc1nc2cc(O)nn2c(C)c1CCC(=O)N(C)CCC(C)C | 96.83% |
| COc1cc2c(cc1-c1nc3c(cnn3C(C)C)[nH]1)OCO2 | 0.2831% |
| CNC(=O)N1C[C@H]2C[C@H](C(=O)Nc3ccccc3)[C@@H](C1)O2 | -3.507% |
| CC1CCC(N2CCC(NS(=O)(=O)CCCF)CC2)CC1 (centres undefined) | -1.792% |

| Structure (SMILES) | Percent Effect |
| --- | --- |
| COc1ccc(CNC2CCCN(Cc3noc(C)n3)C2)cc1F (centres undefined) | -5.655% |
| Cc1nc2c(NC(CC(C)(C)C)c3cccnc3)ncnc2o1 (centres undefined) | -3.479% |
| CC(C)NC1CCc2[nH]c(=O)ccc2C1.O=C(O)C(F)(F)F (centres undefined) | 105.5% |
| COC(=O)c1cccn1C1CCN(C(=O)c2c(C)noc2C)CC1 | 105.8% |
| O=C(c1cccnc1)N1CCN(c2ccnc3ccsc23)CC1 | -5.057% |
| Cn1cc(CN2CCOC(c3nccnc3-c3cccc(F)c3)C2)cn1 (centres undefined) | 187.6% |
| O=C(CN1CCOc2ccc(Cl)cc21)NCCCn1ccnc1 | 9.044% |
| c1ccc(-c2nc(CN3CCn4c(nnc4C4CC4)C3)no2)cc1 | -9.405% |
| CCc1nc(CN2CCCN(c3ncnc4ccsc34)CC2)no1 | -84.77% |
| COc1cc(CCC(=O)N2CCC(c3cc4nccnc4[nH]3)CC2)on1 | 109.8% |
| O=C(NCCCNc1cccnc1)c1ccc2nccn2c1 | 1.237% |
| CC(C)CNC[C@H]1O[C@H](Cc2cc(-c3ccccn3)on2)CC[C@@H]1O | -6.166% |
| Cc1noc(C)c1NS(=O)(=O)c1cc(C(=O)O)cc(Cl)c1Cl | 3.53% |
| CC(=O)N1CCCCC1c1nc(C)cc(-c2ccccc2C(=O)O)n1 (centres undefined) | 100.6% |
| CCOCC(=O)N(C)c1ccc(F)c(Cl)c1 | 11.18% |
| CN(C)c1ccc(CNC2=NCCCN2)cc1.I | 13.13% |
| COc1ccc(C(CNS(=O)(=O)c2cn(C)nc2C)N2CCCC2)cc1.Cl (centres undefined) | 105.6% |
| CCNc1ncc(C(=O)N2CCC(c3ccccc3C(=O)O)C2)cn1 (centres undefined) | -1.411% |
| Cc1ccc(N2CCCN(C(=O)c3cc(Cl)c[nH]3)CC2)nn1 | -5.212% |
| c1ccn2cc(CN3CCCC(c4ccn[nH]4)C3)nc2c1 (centres undefined) | 9.447% |
| CN(C)CC(=O)N1CCC2(CC1)COCCN(Cc1ccncc1)C2 | -9.31% |
| CN(C)S(=O)(=O)N1CCCC1c1cccc(-n2ccnc2)n1 (centres undefined) | 119.1% |
| Cc1ccc(CN(C)C(=O)c2n[nH]c(N)c2-c2ccccc2)o1 | 90.65% |
| Cn1nc(Cn2ccnc2)c2c1CN(c1ncccn1)C2.O=C(O)C(F)(F)F | -4.507% |
| Cc1cnc(N2CC3(CCN(C(=O)c4cccnc4)C3)C2)nc1.O=C(O)C(F)(F)F | -3.598% |
| CC(C)N1CCC(CC(=O)NC[C@H]2CCc3ccccc3O2)CC1 | 10.1% |

| Structure (SMILES) | Percent Effect |
| --- | --- |
| CCC[C@H]1CN(S(=O)(=O)c2ccc(CC)s2)C[C@@H]1N | -3.149% |
| Cc1ccc(NC(=O)C2CCCN2C(=O)C2CC2)nc1 (centres undefined) | 4.832% |
| CC(CS(C)(=O)=O)N(C(=O)Nc1cc(F)ccc1Cl)C1CC1 (centres undefined) | 14.25% |
| O=C(NCC1CC1)[C@@H]1C[C@@H]2CCN(Cc3ccccc3)C[C@H]2O1 | 100.1% |
| COC(=O)c1cccc(S(=O)(=O)NC(=O)COC2CCCCC2)c1 | 108.7% |
| CCc1c(C(=O)O)nnn1-c1cc(C)cc(C)c1 | 90.67% |
| CCc1cc(N[C@@H]2C[C@H]3CC[C@@H]2C3)n2nccc2n1 | 3.761% |
| Cc1ccc(-n2c(COCC(=O)O)nc3c(C)cccc32)nc1 | -11.98% |
| O=C(c1cc2c([nH]c1=O)CCC2)N1CCCCCC1c1ccncc1 (centres undefined) | 23.88% |
| CC(=O)NC1CCCN(C(=O)NCc2ccc(-c3ccn[nH]3)cc2)C1 (centres undefined) | 11.01% |
| COCCNC(=O)[C@H]1C[C@H]2OCC[C@H]2N(Cc2ccoc2)C1.O=C(O)C(F)(F)F | 2.424% |
| Cc1cccc(CC(=O)NCCCOC(C)C)c1 | 4.055% |
| CCCC(=O)N1Cc2ccccc2CC2(CCN(C)C2)C1 (centres undefined) | 117.7% |
| O=C(O)C(F)(F)F.c1cc(CNCC2Cn3nncc3CO2)co1 (centres undefined) | -8.195% |
| Cn1cc(-c2ncnc3c2CCN(C(=O)c2cnccn2)CC3)cn1 | 113% |
| COCCN(C)CC(=O)N1C[C@H]2CC[C@@H]1CN(C(=O)c1ccncc1)C2 | 3.629% |
| CN1CCC(Oc2ccc(NC(=O)c3ccccc3Br)cc2)CC1 | -1.249% |
| COc1c(CNCc2cccc(CS(C)(=O)=O)c2)c(C)nn1C | -2.544% |
| O=C(c1ccccn1)N1CCCC(c2cc(C(F)F)n3ncnc3n2)C1 (centres undefined) | 111.1% |
| CN(C)[C@@H]1CCN(S(C)(=O)=O)[C@H]1Cc1ccccc1 | 99.96% |
| Cc1ccc(CC(=O)N(CC2CN(C)CCO2)c2nccs2)cn1 (centres undefined) | 90.15% |
| Cc1ccccc1N1CCCN(C(=O)CC2CN(C(C)C)CCO2)CC1 (centres undefined) | 116.5% |
| CC(CNS(=O)(=O)c1cccc(Cl)c1)N1CCN(C)CC1 (centres undefined) | 3.313% |
| Cc1ccc(-n2nnc(C(=O)NCCS(N)(=O)=O)c2C2CC2)cc1 | 2.856% |
| COc1cc2nc(NCc3scnc3C)nc(N)c2cc1OC | 7.61% |
| Cc1cc(C[S+]([O-])CC(=O)NCC(C)C)no1 (centres undefined) | -9.622% |

| Structure (SMILES) | Percent Effect |
| --- | --- |
| CCN1Cc2ccccc2CC2(CCN(CC(=O)O)CC2)C1=O.O=C(O)C(F)(F)F | 108.1% |
| Cc1nc2scc(C)n2c1CNc1ccc(C(=O)O)cc1 | 1.868% |
| CS(=O)(=O)N1CCc2ccc(C(=O)N3CCn4ncnc4C3)cc21 | 111.8% |
| O=C(NCCNc1cncc(Br)c1)c1ccc(O)cc1 | -0.2825% |
| CS(=O)(=O)N[C@H]1CN(C(=O)CCc2ccc(=O)[nH]n2)C[C@@H]1C1CC1 | -10.51% |
| CC(C)N(C)C(=O)c1ccc(CNc2ncc(C#N)cc2Cl)cc1 | -8.928% |
| COc1ccccc1C(=O)N1CCN(C(=O)CCCc2cn[nH]c2)CC1 | 9.231% |
| CN(C)c1nc2c(c(N3CCC(O)CC3)n1)CN(CC1CCNC1)CC2 (centres undefined) | -8.406% |
| Cc1ccc(N2C[C@@H]3CN(C(=O)c4ccccc4)CCO[C@@H]3C2)nn1.O=C(O)C(F)(F)F | -9.523% |
| Cc1ccsc1CN(C)C(=O)c1ccc(N2CCOCC2)c(F)c1 | 8.665% |
| O=C(COCc1ccccc1)N1CCCC1c1noc(C2CC2)n1 (centres undefined) | 106.9% |
| CNC(=O)c1cccnc1N1CCN(C/C=C/c2ccccc2)CC1 | 6.453% |
| CCN(Cc1ccco1)C(=O)NCc1nnc2n1CCCCC2 | 0.3449% |
| CC(C)Cc1cc(C(=O)NCCc2nnc(N)s2)n(C)n1 | 6.947% |
| O=C(CCc1ccc(O)cc1)N1CCC(Cc2ccc(CO)cc2)C1 (centres undefined) | -11.56% |
| COc1ccc(C)cc1-n1cnnc1C1CC(=O)N(C)C1 (centres undefined) | 6.21% |
| Cc1noc(C(C)N2CCN(CCCN3CCCC3=O)CC2)n1 (centres undefined) | 8.407% |
| O=S1(=O)C[C@@H]2[C@H](C1)N(Cc1ncc[nH]1)CCN2CC1CC1 | -14.64% |
| CNC(=O)Cc1noc(Cc2cccc(Br)c2)n1 | 1.573% |
| O=C(c1[nH]nc(C2CC2)c1Cl)N1CCN(C2CC2)CC1 | -10.68% |
| Cc1n[nH]c(-c2ccc(NC(=O)C(C)N3CCN(C)CC3)cc2)n1 (centres undefined) | 0.753% |
| COc1cc(CC(O)CO)c(OC)c2c1OCO2 (centres undefined) | 13.41% |
| COc1c(F)cc(CN2CCC3(CC2)CN(C)C(=O)O3)cc1Cl | -3.055% |
| CCOc1ccccc1CN(CC)Cc1ccc(S(=O)(=O)NC)cc1 | 14.99% |
| CN(CCN1CCOCC1)C(=O)C1(c2ccc(F)cc2F)CCC1 | 9.471% |
| O=C1CCC2(CCCN(C(=O)c3ccoc3)C2)CN1Cc1ccncc1 (centres undefined) | 9.259% |
